Pf Dd2 growth: qHTS Primary assay for Inhibitors of Plasmodium falciparum Dd2 growth in vitro; P. falciparum Dd2 growth, SYBR Green, 72 h; Potency, µM (series often up to 28.9 µM), most hits filed as inhibitors; hit rate 4.3% among 120,000; active means well fitted inhibition curve with a large enough effect; further: nearly all actives have a fitted effect of over 65% in size
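Readout: SYBR Green fluorescence, 485 nm excitation, 535 nm emission, after ~16 h lysis at 37C. Before that, Dd2-infected red cells (2.5% hematocrit) grew 72 h with compound, 29 uM top final concentration.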
Large screens that a line does not name were inactive. Many of the other results were omitted from the sample, so hits are more common in it than they were.

CN1C[C@@H](NS(=O)(=O)c2ccc(F)cc2)C[C@H]1c1nc(-c2cccnc2)no1	none
Clc1ccc(-c2cn3ncsc3n2)cc1	none
O=C(CC[C@H]1NC(=O)c2ccccc2NC1=O)Nc1ccncc1	none
O=C1CCC(CNC(=O)c2nc(-c3ccccc3)cc3[nH]ccc23)N1 (stereo not drawn)	none
CCOC(=O)N1CCN(C(=O)c2ccc3c(c2)N(Cc2ccccc2F)C(=O)c2ccccc2S3(=O)=O)CC1	none
O=C(NCc1ccc2c(c1)OCO2)c1ccc2c(c1)N(Cc1cccc(Cl)c1)C(=O)c1ccccc1S2	Pf Dd2 growth 10µM
COc1ccc(-c2cn3c(n2)CO[C@@H](CNC(=O)C2CCCC2)C3)cc1	none
Cc1ccc(NC(=O)CN(c2ccccc2)S(=O)(=O)N(C)C)cc1Cl	none
CC(C)c1noc(-c2ccn3c(CNC(=O)Cc4ccccc4Cl)nnc3c2)n1	Pf Dd2 growth 5µM
CC1CCCN(CCCNC(=O)c2ccc3c(c2)N(Cc2ccc(Cl)cc2)C(=O)c2ccccc2S3(=O)=O)C1 (stereo not drawn)	none
CCC1CN(CC(=O)NCc2cccc(Br)c2)c2ccccc2S1 (stereo not drawn)	none
Cc1cc(C)nc(CNC2CCN(c3nc(C)nc4sccc34)CC2)n1	none
CCN(CC)CCCNC(=O)CN1C(=O)COc2ccc(S(=O)(=O)N3CCC(C)CC3)cc21	none
CC(C)Oc1ccc(C(=O)N2C[C@@H](CN(C)C)[C@@H](CO)C2)cc1	none
CCOC(=O)c1nc(Nc2ccccc2C)c2ccccc2n1	none
CSc1ccc(C2c3[nH]c4ccccc4c3CCN2C(=O)CCc2ccccc2)cc1 (stereo not drawn)	none
CCOc1cccc(CC(=O)N2CCc3c([nH]c4ccccc34)C2c2ccc(Cl)cc2)c1OCC (stereo not drawn)	Pf Dd2 growth 5µM
Cc1ccc(C(=O)N2CCN(C(=O)c3nnn4c3COC(c3ccc(F)cc3)C4)CC2)cc1C (stereo not drawn)	Pf Dd2 growth 7.1µM
CCS(=O)(=O)Nc1ccc(C2(C(=O)NCc3ccccc3)CCCCC2)cc1	none
COc1ccc(NC(=O)N2CCCC(Cc3noc(-c4ccncc4)n3)C2)cc1 (stereo not drawn)	none
Cc1ccc2nc(-c3ccc(C)o3)c(Nc3ccc4c(c3)OCCO4)n2c1	none
COc1ccc(Cl)cc1NC(=O)Cn1nnc(C(=O)NCc2cccs2)c1N	none
Cc1ccc(C(=O)N(C)C2CCc3nn(CC4CC4)c(=O)n3CC2)s1 (stereo not drawn)	none
CN(C)Cc1cn2c(=O)n(C)cc(-c3ccc(O)c(F)c3)c2n1	none
CCOC(=O)c1c(C)oc2ncnc(Nc3ccc(CC)cc3)c12	none
O=C(Cn1cc(C(=O)c2ccccc2)c(=O)c2cc3c(cc21)OCCO3)Nc1ccc(F)c(F)c1	none
COc1ccc2[nH]c3c(c2c1)CCNC31CCN(C(=O)CC(C)C)CC1	Pf Dd2 growth 7.9µM
COc1ccccc1NC(=O)c1sc2nc(N3CCOCC3)c3c(c2c1N)CC(C)(C)OC3	none
CCCS(=O)(=O)N1CCC(Cc2nc(-c3ccncc3)n[nH]2)C1 (stereo not drawn)	none
COc1ccc(C2C=C(c3ccccc3)Nc3nc(NC(=O)c4ccc(C)cc4)nn32)cc1 (stereo not drawn)	Pf Dd2 growth 13µM
CCc1ccc(NC(=O)C(=O)NCC(c2cccnc2)N2CCN(C)CC2)cc1 (stereo not drawn)	none
COCC1CCN(Cc2cn(-c3ccccc3C)nc2-c2ccc(OC)c(F)c2)CC1	Pf Dd2 growth 10µM
COc1ccccc1Oc1ncccc1CNC(=O)c1cccnc1C	none
O=C(CC1CCOCC1)N1CCN(Cc2cccc(F)c2)CC1	none
COc1ccc(CC(=O)NCc2ccc3c(c2)CCN3C(=O)c2ccccc2)cc1OC	none
CNC(=O)N1C[C@@H](CN(C)C)[C@H](NS(=O)(=O)c2cc(F)ccc2C)C1	none
O=C(N[C@H]1CCN2C(=O)c3ccccc3NC(=O)[C@H]12)c1cnccn1	none
COc1ccc(NC(=O)Nc2ccc(C)n(CC(=O)Nc3cccc(C)c3)c2=O)cc1	none
O=C(NCc1ccc2c(c1)CCN2C(=O)c1ccccc1)c1ccc(Br)o1	none
CCn1cc(-c2ccc(Cl)cc2)cc1C(=O)NCCN1CCOCC1	none
COc1ccc([C@H]2C[C@@H](O)[C@@H](O)[C@@H]2NC(=O)Nc2ccc(C(F)(F)F)cc2)cc1	Pf Dd2 growth 3.2µM
Cc1ccc(N2C(=O)CSC23C(=O)N(Cc2ccccc2F)c2ccccc23)cc1F (stereo not drawn)	none
O=C(CN1CCCc2nc(C3CC3)ncc2C1=O)NCCc1c[nH]c2ccccc12	Pf Dd2 growth 10µM
O=C(NC1CCN(c2cc(-c3ccc(Cl)cc3)[nH]n2)C1)c1cccnc1 (stereo not drawn)	none
CCOC(=O)C1CCCN(C(=O)c2ccc3c(c2)N(Cc2ccc(Cl)cc2)C(=O)c2ccccc2S3=O)C1 (stereo not drawn)	Pf Dd2 growth 11µM
CC(=O)NC1CC2(CCN(Cc3ccc(O)cc3)CC2)c2ccccc21 (stereo not drawn)	none
Cc1ccccc1Nc1c(-c2ccc(Cl)s2)nc2cccc(C)n12	none
CC1=C[C@@H](CN2CCC(CO)CC2)[C@H](C(C)C)C[C@H]1Cc1nnc(-c2ccccc2)o1	none
Cc1ccc(NC(=O)CSc2nc(C)c(Cc3ccccc3)c(=O)[nH]2)cc1	none
CS(=O)(=O)NCC(c1ccco1)N1CCN(c2ccccc2)CC1 (stereo not drawn)	none
CCOc1ccc(-n2ccnc2SCC(=O)Nc2ccc(OC)cc2OC)cc1	none
COc1cccc(NC(=O)Cn2nc3c(cc2=O)CCCC3)c1	none
COc1ccc(CNC(=O)c2cn3ccnc(-c4ccccc4)c3n2)cc1OC	none
CCOc1ccc2c(n1)CCNC2	none
CN1C[C@@H](NC(=O)Nc2ccccc2)C[C@H]1c1nc(-c2ccc(F)cc2)no1	none
Cc1cccc(OCCCCn2c(C3CC(=O)N(c4ccc(C)cc4C)C3)nc3ccccc32)c1 (stereo not drawn)	Pf Dd2 growth 11µM
O=C(N[C@H]1CO[C@H]2[C@@H]1OC[C@@H]2Nc1nccc(C2CCCC2)n1)c1ccccc1	none
O=C(COc1ccccc1)Nc1ccc([C@@H](O)[C@H]2COCC(=O)N2CCCc2ccccc2)cc1	Pf Dd2 growth 7.9µM
COc1ccc(N2CCN(CC(O)COc3ccccc3C(C)(C)C)CC2)cc1 (stereo not drawn)	none
CCn1ncc(N2CCC(NC(=O)c3ccc(OC)c(OC)c3)CC2)cc1=O	none
COc1cc2c(=O)c(C(=O)c3ccc(C)c(C)c3)cn(Cc3ccc(F)cc3)c2cc1OC	Pf Dd2 growth 4.5µM
N#Cc1cccc(C(=O)N2CCC3(CC2)CC(Cc2ccc(F)cc2)CCO3)c1 (stereo not drawn)	none
Cc1c(C)n(Cc2ccccc2)c2ccc(C(=O)N3CCN(c4ccc(F)cc4)CC3)cc12	none
Cc1ccc(Nc2sc(C(=O)c3ccccc3)c(N)c2S(=O)(=O)c2ccccc2)c(C)c1	Pf Dd2 growth 10µM
COCCNC(=O)[C@@H]1CCC[C@@H](NC(=O)C2CCCC2)CN(C)C(=O)C1	none
CN(Cc1ccccc1)C(=O)CN1CC2CC(C1)[C@H]1CCCC(=O)N1C2 (stereo partly drawn)	none
Cc1cccn2c(Nc3ccc4c(c3)OCCO4)c(-c3ccc(Br)o3)nc12	Pf Dd2 growth 8.9µM
C=CCn1cc2c3c(cccc31)[C@H](CC(C)C)N[C@H](C(=O)NCCN1CCOCC1)C2	none

Source: PubChem
